# Measured values reported in PMC7862700, “An all-to-all approach to the identification of sequence-specific readers for epigenetic DNA modifications on cytosine”.
# What was measured:
# Experiment in all cases: DAPPL (digital affinity profiling via proximity ligation, sequencing); 10 mM Tris-HCl pH 7.5, 50 mM NaCl, 1 mM DTT, 4% glycerol, room temperature, 30 min; GST-TFs on glutathione beads, 16-mer random dsDNA library, 0.1% formaldehyde crosslink after washing; high values mean tight binding
# FLI1 = target: T1, FLI1 (Homo sapiens, UniProt Q01543 1-452); conditions: protein: recombinant; tags: N-terminal GST; dsDNA, one strand shown
# T1 sequence: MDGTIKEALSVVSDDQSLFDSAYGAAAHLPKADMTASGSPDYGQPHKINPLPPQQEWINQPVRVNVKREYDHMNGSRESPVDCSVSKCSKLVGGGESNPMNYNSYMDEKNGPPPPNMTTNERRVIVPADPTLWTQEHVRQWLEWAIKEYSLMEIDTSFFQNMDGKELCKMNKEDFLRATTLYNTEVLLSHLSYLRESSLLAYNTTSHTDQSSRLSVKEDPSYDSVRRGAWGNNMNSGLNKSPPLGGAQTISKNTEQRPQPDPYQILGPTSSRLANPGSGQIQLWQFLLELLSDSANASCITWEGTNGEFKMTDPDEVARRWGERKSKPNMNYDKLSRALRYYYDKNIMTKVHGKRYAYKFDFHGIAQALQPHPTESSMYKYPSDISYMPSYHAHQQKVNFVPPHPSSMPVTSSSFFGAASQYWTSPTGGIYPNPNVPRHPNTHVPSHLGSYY
# In short: (§1)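 Pools of DNA-barcoded human transcription factors, expressed in yeast as GST fusions on glutathione beads and combined with a tag-only sample, were incubated with 200 nmole of a 16-mer random double-stranded DNA library. Incubation took 30 min at room temperature in Tris/NaCl/DTT/glycerol buffer and was followed by washing, 0.1% formaldehyde crosslinking, proximity ligation (BsaI/T4 ligase, 1 h, 37 °C), PCR amplification and sequencing on an Illumina NextSeq500. Binding signal is the ratio of a hexamer's read frequency for a factor to its frequency for the tag-only sample.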
# ELK1 = target: T2, ELK1 (Homo sapiens, UniProt P19419 1-428); conditions: protein: recombinant; tags: N-terminal GST; dsDNA, one strand shown
# T2 sequence: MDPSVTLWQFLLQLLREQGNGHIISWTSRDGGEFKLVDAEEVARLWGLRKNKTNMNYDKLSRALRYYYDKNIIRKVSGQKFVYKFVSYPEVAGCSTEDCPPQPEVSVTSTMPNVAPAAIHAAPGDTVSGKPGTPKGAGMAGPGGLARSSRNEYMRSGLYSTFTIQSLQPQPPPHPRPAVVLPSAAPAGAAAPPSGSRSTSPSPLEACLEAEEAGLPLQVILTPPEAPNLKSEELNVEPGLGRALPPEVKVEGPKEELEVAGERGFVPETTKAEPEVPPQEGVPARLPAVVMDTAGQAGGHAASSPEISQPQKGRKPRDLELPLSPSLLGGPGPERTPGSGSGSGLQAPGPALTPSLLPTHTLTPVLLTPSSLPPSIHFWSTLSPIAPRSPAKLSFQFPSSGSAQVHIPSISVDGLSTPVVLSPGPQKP
# In short: as §1
# GABPA = target: T3, GABPA (Homo sapiens, UniProt Q06546 1-454); conditions: protein: recombinant; tags: N-terminal GST; dsDNA, one strand shown
# T3 sequence: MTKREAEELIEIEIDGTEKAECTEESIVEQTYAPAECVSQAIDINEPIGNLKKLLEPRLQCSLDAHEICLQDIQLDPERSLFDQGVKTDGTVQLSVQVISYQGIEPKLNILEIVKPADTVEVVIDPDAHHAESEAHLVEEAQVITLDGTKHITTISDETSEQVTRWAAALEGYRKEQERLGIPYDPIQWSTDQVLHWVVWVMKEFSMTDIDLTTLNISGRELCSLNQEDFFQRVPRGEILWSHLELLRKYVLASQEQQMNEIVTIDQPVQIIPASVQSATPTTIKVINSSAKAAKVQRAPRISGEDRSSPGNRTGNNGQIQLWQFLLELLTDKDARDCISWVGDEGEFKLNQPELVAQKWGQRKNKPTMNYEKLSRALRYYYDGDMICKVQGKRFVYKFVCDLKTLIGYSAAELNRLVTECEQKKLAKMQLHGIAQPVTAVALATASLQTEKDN
# In short: as §1
# ERG = target: T4, ERG (Homo sapiens, UniProt P11308 1-479); conditions: protein: recombinant; tags: N-terminal GST; dsDNA, one strand shown
# T4 sequence: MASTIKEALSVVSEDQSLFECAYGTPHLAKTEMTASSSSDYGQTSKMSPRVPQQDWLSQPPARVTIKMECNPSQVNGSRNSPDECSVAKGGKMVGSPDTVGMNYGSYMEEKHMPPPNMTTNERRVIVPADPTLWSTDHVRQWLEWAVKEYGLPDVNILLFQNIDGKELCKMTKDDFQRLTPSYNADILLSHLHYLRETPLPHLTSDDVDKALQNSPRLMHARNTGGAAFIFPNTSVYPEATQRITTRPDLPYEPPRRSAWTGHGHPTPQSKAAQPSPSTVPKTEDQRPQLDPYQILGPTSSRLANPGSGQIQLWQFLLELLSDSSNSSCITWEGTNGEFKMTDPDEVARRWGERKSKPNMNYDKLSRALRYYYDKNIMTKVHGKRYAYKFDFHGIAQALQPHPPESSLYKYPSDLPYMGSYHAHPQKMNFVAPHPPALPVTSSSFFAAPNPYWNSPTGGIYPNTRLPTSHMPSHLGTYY
# In short: as §1
# ELF1 = ELF1 (Homo sapiens, UniProt P32519 1-619); conditions: protein: recombinant; tags: N-terminal GST; dsDNA, one strand shown
# In short: as §1
# EHF = target: T5, EHF (Homo sapiens, UniProt Q9NZC4 1-300); conditions: protein: recombinant; tags: N-terminal GST; dsDNA, one strand shown
# T5 sequence: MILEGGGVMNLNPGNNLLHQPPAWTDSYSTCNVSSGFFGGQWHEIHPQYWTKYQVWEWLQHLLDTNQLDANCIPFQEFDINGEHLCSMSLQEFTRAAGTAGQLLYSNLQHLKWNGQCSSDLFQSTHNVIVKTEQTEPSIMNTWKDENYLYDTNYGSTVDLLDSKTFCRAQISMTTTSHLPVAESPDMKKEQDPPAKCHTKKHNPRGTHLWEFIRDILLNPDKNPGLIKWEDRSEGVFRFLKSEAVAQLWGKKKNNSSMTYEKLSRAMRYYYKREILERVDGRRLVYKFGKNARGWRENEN
# In short: as §1
# SPI1 = SPI1 (Homo sapiens, UniProt P17947 1-270); conditions: protein: recombinant; tags: N-terminal GST; dsDNA, one strand shown
# In short: as §1
# SPIB = SPIB (Homo sapiens, UniProt Q01892 1-262); conditions: protein: recombinant; tags: N-terminal GST; dsDNA, one strand shown
# In short: as §1
# ELK3 = target: T6, ELK3 (Homo sapiens, UniProt P41970 1-407); conditions: protein: recombinant; tags: N-terminal GST; dsDNA, one strand shown
# T6 sequence: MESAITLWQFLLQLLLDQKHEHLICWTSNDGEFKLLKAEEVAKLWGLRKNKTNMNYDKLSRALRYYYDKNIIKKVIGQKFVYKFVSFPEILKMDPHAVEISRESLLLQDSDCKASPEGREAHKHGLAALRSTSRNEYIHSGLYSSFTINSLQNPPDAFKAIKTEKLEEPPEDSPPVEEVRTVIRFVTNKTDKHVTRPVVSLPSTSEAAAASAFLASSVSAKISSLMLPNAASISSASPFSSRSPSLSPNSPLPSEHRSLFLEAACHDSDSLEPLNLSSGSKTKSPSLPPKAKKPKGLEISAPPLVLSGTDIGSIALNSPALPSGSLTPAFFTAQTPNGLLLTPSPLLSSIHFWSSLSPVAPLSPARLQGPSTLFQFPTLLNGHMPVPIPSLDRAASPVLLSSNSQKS
# In short: as §1
# FEV = target: T7, FEV (Homo sapiens, UniProt Q99581 1-238); conditions: protein: recombinant; tags: N-terminal GST; dsDNA, one strand shown
# T7 sequence: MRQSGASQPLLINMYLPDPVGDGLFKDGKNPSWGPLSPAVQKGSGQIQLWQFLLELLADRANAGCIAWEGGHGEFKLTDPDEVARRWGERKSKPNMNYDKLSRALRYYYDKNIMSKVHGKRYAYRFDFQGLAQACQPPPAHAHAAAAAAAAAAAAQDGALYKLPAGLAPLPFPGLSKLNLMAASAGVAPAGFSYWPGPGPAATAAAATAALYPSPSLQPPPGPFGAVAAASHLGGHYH
# In short: as §1
# ETV5 = ETV5 (Homo sapiens, UniProt P41161 1-510); conditions: protein: recombinant; tags: N-terminal GST; dsDNA, one strand shown
# In short: as §1
# HSF1 = HSF1 (Homo sapiens, UniProt Q00613 1-529); conditions: protein: recombinant; tags: N-terminal GST; chain copies: 3; dsDNA, one strand shown
# In short: as §1
# SPIC = target: T8, SPIC (Homo sapiens, UniProt Q8N5J4 1-248); conditions: protein: recombinant; tags: N-terminal GST; dsDNA, one strand shown
# T8 sequence: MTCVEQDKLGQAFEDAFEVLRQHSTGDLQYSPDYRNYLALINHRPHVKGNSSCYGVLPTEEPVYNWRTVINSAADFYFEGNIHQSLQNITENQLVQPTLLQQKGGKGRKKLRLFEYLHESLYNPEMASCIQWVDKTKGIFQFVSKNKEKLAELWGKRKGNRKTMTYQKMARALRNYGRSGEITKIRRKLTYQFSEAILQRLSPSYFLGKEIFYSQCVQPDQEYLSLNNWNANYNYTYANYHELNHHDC
# In short: as §1
# ELF4 = ELF4 (Homo sapiens, UniProt Q99607 1-663); conditions: protein: recombinant; tags: N-terminal GST; dsDNA, one strand shown
# In short: as §1
# ELK4 = target: T9, ELK4 (Homo sapiens, UniProt P28324-2 1-405); conditions: protein: recombinant; tags: N-terminal GST; dsDNA, one strand shown
# T9 sequence: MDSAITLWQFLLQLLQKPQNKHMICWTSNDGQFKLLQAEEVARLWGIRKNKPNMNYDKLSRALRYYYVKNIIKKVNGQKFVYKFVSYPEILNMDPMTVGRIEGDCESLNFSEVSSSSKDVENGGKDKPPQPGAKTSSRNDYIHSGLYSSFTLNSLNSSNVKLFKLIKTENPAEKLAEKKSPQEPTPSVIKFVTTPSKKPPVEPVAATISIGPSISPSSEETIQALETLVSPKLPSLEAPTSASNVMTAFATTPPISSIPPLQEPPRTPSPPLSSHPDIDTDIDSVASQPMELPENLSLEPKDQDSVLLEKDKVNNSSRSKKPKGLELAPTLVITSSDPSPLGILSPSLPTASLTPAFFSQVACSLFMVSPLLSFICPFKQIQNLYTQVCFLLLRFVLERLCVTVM
# In short: as §1
# ETV2 = target: T10, ETV2 (Homo sapiens, UniProt O00321 1-342); conditions: protein: recombinant; tags: N-terminal GST; dsDNA, one strand shown
# T10 sequence: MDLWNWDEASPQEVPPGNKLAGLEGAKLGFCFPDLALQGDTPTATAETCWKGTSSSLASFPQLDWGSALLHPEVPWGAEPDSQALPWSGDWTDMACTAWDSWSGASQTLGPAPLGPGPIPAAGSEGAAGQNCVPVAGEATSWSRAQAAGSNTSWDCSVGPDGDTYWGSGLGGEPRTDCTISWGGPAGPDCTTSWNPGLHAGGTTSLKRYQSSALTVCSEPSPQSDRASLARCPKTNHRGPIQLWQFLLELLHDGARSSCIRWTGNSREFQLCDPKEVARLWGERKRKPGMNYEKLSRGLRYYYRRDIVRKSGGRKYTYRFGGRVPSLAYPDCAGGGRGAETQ
# In short: as §1
# ELF3 = target: T11, ELF3 (Homo sapiens, UniProt P78545 1-371); conditions: protein: recombinant; tags: N-terminal GST; dsDNA, one strand shown
# T11 sequence: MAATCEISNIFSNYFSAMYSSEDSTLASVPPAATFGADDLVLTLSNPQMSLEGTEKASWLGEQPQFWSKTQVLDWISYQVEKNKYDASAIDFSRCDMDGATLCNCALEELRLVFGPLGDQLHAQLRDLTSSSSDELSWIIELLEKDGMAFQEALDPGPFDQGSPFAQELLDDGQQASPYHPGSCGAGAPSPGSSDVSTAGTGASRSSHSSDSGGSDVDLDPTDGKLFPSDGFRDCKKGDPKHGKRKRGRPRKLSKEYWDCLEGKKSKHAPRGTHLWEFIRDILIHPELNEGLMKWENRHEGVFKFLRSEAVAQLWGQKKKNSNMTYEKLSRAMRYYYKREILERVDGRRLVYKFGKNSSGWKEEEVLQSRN
# In short: as §1
# CRX = CRX (Homo sapiens, UniProt O43186 1-299); conditions: protein: recombinant; tags: N-terminal GST; dsDNA, one strand shown
# In short: as §1
# ETV1 = ETV1 (Homo sapiens, UniProt P50549 1-477); conditions: protein: recombinant; tags: N-terminal GST; dsDNA, one strand shown
# In short: as §1
# Chain of ELF4 (Q99607 whole entry): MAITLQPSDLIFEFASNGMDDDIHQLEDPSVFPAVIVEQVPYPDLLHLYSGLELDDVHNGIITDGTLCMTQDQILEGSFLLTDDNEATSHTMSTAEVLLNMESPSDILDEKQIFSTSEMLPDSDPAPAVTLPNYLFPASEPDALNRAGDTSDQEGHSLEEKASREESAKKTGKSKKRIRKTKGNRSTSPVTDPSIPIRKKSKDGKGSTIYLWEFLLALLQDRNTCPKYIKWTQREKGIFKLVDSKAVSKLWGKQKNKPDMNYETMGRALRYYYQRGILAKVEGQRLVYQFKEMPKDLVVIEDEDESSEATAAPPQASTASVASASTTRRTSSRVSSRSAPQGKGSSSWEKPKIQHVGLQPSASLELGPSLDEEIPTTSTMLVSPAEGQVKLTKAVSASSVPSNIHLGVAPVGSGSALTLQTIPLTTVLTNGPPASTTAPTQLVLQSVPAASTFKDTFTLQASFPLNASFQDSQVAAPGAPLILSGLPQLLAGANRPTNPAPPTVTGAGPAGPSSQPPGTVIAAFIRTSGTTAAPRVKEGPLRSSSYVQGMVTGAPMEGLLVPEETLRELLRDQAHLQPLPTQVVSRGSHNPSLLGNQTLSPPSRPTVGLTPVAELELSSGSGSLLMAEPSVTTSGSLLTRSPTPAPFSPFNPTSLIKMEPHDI
# Chain of HSF1 (Q00613 whole entry): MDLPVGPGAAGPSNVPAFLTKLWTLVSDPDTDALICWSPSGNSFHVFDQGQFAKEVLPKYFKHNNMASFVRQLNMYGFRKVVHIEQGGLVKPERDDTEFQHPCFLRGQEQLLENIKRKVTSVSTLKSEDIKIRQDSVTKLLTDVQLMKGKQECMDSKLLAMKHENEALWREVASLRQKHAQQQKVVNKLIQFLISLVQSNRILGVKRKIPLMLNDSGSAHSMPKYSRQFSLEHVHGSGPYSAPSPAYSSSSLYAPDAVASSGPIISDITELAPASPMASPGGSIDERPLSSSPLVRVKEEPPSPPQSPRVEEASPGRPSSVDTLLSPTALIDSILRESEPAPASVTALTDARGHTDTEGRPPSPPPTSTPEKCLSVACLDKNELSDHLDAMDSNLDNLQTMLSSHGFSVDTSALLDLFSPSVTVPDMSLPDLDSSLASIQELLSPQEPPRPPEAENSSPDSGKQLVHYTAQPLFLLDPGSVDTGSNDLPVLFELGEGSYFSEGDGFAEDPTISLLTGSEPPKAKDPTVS
# Chain of CRX (O43186 whole entry): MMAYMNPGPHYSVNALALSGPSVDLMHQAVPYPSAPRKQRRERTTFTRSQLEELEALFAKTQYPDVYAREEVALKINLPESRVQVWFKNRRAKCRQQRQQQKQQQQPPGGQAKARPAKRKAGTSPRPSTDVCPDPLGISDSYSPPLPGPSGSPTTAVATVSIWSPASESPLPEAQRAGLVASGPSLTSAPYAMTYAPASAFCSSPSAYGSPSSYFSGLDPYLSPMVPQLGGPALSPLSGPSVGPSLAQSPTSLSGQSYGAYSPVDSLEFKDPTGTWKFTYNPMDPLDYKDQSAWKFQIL
# Chain of SPIB (Q01892 whole entry): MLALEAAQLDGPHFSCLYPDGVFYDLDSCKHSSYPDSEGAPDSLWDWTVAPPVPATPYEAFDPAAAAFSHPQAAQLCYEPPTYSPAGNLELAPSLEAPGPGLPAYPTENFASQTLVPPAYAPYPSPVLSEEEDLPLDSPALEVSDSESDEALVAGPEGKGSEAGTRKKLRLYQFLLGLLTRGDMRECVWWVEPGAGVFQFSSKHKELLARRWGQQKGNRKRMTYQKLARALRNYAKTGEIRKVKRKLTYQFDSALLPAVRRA
# Chain of ETV1 (P50549 whole entry): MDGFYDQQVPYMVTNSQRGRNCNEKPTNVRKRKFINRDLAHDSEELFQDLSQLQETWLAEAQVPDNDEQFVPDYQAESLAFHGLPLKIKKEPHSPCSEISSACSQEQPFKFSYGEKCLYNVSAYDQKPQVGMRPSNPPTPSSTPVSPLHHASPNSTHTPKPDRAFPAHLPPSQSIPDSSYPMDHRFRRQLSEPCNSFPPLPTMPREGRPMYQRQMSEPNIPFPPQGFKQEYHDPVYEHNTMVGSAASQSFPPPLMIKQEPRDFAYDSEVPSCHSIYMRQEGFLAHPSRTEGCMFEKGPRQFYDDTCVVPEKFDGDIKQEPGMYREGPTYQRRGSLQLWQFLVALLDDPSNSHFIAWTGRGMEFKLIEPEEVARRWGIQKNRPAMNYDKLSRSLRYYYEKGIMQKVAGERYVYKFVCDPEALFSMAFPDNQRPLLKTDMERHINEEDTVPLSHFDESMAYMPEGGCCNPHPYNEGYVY
# Chain of ELF1 (P32519 whole entry): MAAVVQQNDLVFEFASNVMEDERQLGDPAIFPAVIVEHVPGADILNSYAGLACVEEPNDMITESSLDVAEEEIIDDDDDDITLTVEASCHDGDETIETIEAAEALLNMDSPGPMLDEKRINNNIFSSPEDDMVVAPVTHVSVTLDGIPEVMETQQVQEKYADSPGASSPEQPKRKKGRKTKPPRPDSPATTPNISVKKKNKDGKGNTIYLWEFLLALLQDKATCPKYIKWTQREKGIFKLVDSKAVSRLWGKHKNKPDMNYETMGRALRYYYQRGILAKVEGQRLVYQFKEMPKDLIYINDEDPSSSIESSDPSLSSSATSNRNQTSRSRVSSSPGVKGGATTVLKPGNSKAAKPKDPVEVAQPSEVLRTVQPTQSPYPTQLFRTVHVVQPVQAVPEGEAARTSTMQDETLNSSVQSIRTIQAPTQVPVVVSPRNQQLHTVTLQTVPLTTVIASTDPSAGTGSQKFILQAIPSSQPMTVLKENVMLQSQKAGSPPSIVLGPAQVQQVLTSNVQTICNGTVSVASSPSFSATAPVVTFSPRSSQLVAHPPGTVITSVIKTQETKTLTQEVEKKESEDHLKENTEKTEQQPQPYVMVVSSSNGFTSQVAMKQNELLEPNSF
# Chain of ETV5 (P41161 whole entry): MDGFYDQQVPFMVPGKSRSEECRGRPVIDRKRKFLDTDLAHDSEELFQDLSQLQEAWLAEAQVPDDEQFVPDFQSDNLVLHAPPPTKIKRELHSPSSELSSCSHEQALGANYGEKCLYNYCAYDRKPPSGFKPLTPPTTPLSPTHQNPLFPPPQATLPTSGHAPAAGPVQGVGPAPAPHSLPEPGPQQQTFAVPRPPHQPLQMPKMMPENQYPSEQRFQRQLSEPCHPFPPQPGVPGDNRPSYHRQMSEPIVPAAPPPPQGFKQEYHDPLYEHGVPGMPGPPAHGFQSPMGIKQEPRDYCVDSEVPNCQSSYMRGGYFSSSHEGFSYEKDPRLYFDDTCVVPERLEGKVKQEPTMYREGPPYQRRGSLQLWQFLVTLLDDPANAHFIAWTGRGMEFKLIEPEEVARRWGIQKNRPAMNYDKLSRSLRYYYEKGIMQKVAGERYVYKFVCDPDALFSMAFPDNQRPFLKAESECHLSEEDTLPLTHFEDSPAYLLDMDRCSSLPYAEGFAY
sequence,measurement,setting,value
TACTTA,binding signal,FLI1,"1.17 fold enrichment (6-mer frequency, TF over GST control)"
same,binding signal,ELK1,"1.18 fold enrichment (6-mer frequency, TF over GST control)"
same,binding signal,GABPA,"1.15 fold enrichment (6-mer frequency, TF over GST control)"
same,binding signal,ERG,"1.16 fold enrichment (6-mer frequency, TF over GST control)"
same,binding signal,ELF1,"1.22 fold enrichment (6-mer frequency, TF over GST control)"
same,binding signal,EHF,"1.33 fold enrichment (6-mer frequency, TF over GST control)"
same,binding signal,SPI1,"1.21 fold enrichment (6-mer frequency, TF over GST control)"
same,binding signal,SPIB,"1.15 fold enrichment (6-mer frequency, TF over GST control)"
same,binding signal,ELK3,"1.42 fold enrichment (6-mer frequency, TF over GST control)"
same,binding signal,FEV,"1.12 fold enrichment (6-mer frequency, TF over GST control)"
same,binding signal,ETV5,"1.17 fold enrichment (6-mer frequency, TF over GST control)"
same,binding signal,HSF1,"1.7 fold enrichment (6-mer frequency, TF over GST control)"
same,binding signal,SPIC,"1.12 fold enrichment (6-mer frequency, TF over GST control)"
same,binding signal,ELF4,"1.21 fold enrichment (6-mer frequency, TF over GST control)"
same,binding signal,ELK4,"1.25 fold enrichment (6-mer frequency, TF over GST control)"
same,binding signal,ETV2,"1.16 fold enrichment (6-mer frequency, TF over GST control)"
same,binding signal,ELF3,"1.33 fold enrichment (6-mer frequency, TF over GST control)"
same,binding signal,CRX,"2.6 fold enrichment (6-mer frequency, TF over GST control)"
same,binding signal,ETV1,"1.24 fold enrichment (6-mer frequency, TF over GST control)"
